# Screens (PubChem)
# The list is not random: actives were taken first. Their share in the collection is about 9%.
# BAZ2B block: inhibitors of human BAZ2B bromodomain; Q9UIF8; AlphaScreen BAZ2B-H3K14Ac peptide displacement; Potency, µM (highest dose often 114 µM), without a hit: top-dose activity change, negative = inhibition, usual class: inhibitors; 360,000 tested, 4.4% active; AID 504333; further: on the % scale 0 is the no-effect control and ±100 the full control effect; nearly all actives have a fitted effect of over 60% in size
#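 Protein-peptide AlphaScreen: BAZ2B 50 nM, b-H3K14Ac 50 nM, 1x PBS pH 7.4 + 0.01% Tween-20. Preincubation 30 min RT; cpd 30 min RT (top 110 uM); beads 20 min RT, light-protected.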
# JMJD2A Tudor: blocks the human JMJD2A Tudor domain | 390,000 tested, 4.4% active | AlphaScreen JMJD2A-Tudor / H3K4me3 peptide binding | AID 504339 | Potency, µM (series often up to 114 µM), for inactives: at the top dose activity change, negative = inhibition, most hits filed as inhibitors; further: on the % scale 0 is the no-effect control and ±100 the full control effect; nearly all actives have a fitted effect of over 50% in size
# ALOX12 inh: ALOX12 (human) lipoxygenase inhibition; P18054; purified 12hLO, xylenol orange hydroperoxide absorbance; Potency, µM (doses to about 108 µM), without a hit: top-dose activity change, negative = inhibition, actives largely listed as inhibitors; 580,000 tested, 1.1% active; AID 1671190; further: on the % scale 0 is the no-effect control and ±100 the full control effect
#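 Hydroperoxide product was detected by ferrous iron/xylenol orange as the 573 to 405 nm absorbance ratio. Arachidonic acid at 40 uM (final) was turned over for 30 min at room temperature by 150 nM human 12hLO, pH 7.0 Hepes buffer, after 15 min compound preincubation.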
# PLK1 PBD block: inhibitors of human PLK1 polo-box domain binding | Plk1 PBD binding of FITC phosphopeptide, fluorescence polarization | Potency, µM, without a hit: max response, negative = inhibition, usual class: inhibitors | 360,000 tested, 2.8% active; further: series mostly up to about 57 µM; on the % scale 0 is the no-effect control and ±100 the full control effect; nearly all actives have a fitted effect of over 65% in size
# HP1b binding inh: blocks HP1-beta chromodomain binding to methylated histone tails. Potency, µM (titrated, usually from 114 µM), for the others: at the top dose activity change, negative = inhibition, actives largely listed as inhibitors. AlphaScreen HP1-beta / biotin-H3K9me3 peptide binding. 390,000 tested, 0.56% active. AID 540317; further: nearly all actives have a fitted effect of over 70% in size
#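 Compound inhibition of the preformed complex between 50 nM HP1-beta and 50 nM biotinylated H3K9me3 peptide was read by AlphaScreen. Buffer was PBS pH 7.4 with 0.01% Tween-20. Incubations ran 30 min at room temperature, with 10 ug/mL donor/acceptor beads.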
# G9a inh: inhibitors of human histone lysine methyltransferase G9a. G9a H3K9 monomethylation, AlphaScreen, 2 h. Potency, µM (titrated, usually from 102 µM), without a hit: at the highest dose activity, negative = inhibition, most hits filed as inhibitors. Q96KQ7. 350,000 tested, 8.8% active. AID 504332; further: on the % scale 0 is the no-effect control and ±100 the full control effect; nearly all actives have a fitted effect of over 75% in size
#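 G9a (20 nM) was preincubated 15 min with compound, then reacted 2 h at room temperature with 500 nM biotin-H3K9 peptide and 20 µM SAM. Monomethyl-H3K9 detected by AlphaScreen using anti-H3K9me1 antibody.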
# The depositor's hits bear a star; ? = inconclusive; . = no result given; [ ] = dose if it differs, or a comment. The call rests on the fitted dose curve; in most records, active means well fitted curve in the direction sought with a large enough effect; inconclusive means small, poorly fitted or top-dose-only effect, or another doubt; inactive means no such curve, though single readings can be large; an effect the other way counts as inactive or inconclusive. Potency means the concentration at half of the fitted maximal effect.
SMILES,BAZ2B block,JMJD2A Tudor,ALOX12 inh,PLK1 PBD block,HP1b binding inh,G9a inh
CCNS(=O)(=O)c1cc(S(C)(=O)=O)ccc1Cl,5%,-15%,4%,-10%,29%,-4%[12.7 µM]
Cc1ccc(Cn2nc(C)c(C(=O)N3CCN(S(=O)(=O)/C=C/c4ccccc4)CC3)c2C)cc1,2%,-31%,99%,-5%,23%,-3%[12.7 µM]
O=C(COc1ccc(Br)cc1Br)NC(=S)N1CCCc2ccccc21,50µM*,50µM*,.,-16%,-6%,8.9µM*
Cc1ccc(C(C(=O)NCC2CCCO2)N(Cc2ccccc2)C(=O)c2ccc(-c3ccccc3)[nH]2)o1 (stereo unspecified),40µM*,?,-22%,4%,-19%,-6%[59 µM]
Cc1ccc(Cl)cc1Nc1nc(-c2sc(NC(=O)c3cccc(Cl)c3)nc2C)cs1,?,.,.,.,.,32µM*
CN(C)c1ccc(S(=O)(=O)NCC(=O)OCC(=O)NC(=O)C2CCCCC2)cc1[N+](=O)[O-],-7%,-15%,-12%,-7%,9%,3%[12.7 µM]
CCN1CCN(Cc2nc3ccc([N+](=O)[O-])cc3c(=O)n2-c2ccc(OC)cc2OC)CC1,23%,-12%,31%,-13%,-20%,29%
O=C(N/N=C/c1cccc([N+](=O)[O-])c1)c1cccc(Br)c1,1%,-23%,-1%,30µM*,-10%,3%
Cc1ccc([C@H]2C(C(=O)O)=C[C@@H](CC3CCCC3)N2S(=O)(=O)c2ccc(C)cc2)cc1,.,-21%,40µM*,-25%,39%,.
CC1(C)CC(N2CCCC2)=CC(=[N+]2CCCCCC2)C1,?,?,?,30µM*,4%,?
CCOC(=O)Cc1c[nH]c(=S)[nH]c1=O,-9%,?,?,-2%,14%[57 µM],-9%[2.33 µM]
Cc1c(C(=O)N(Cc2cccc(Br)c2)C2CCS(=O)(=O)C2)oc2ccc(F)cc12 (stereo unspecified),-36%,-13%,-1%,-21%,2%,56%
NC(=O)C(=O)NN=C1C2CC3CC(C2)CC1C3,-35%,?,-19%,-3%,1%,45µM*
O=C(O)/C=C/C(=O)c1c(-c2ccccc2)[nH]c2ccccc12,-14%,-28%,8%,-14%,36%,.
CCc1ccc(S(=O)(=O)N2[C@@H]3CC[C@H]2CC(NC(=O)c2ccc(F)cc2)C3)cc1 (stereo partly specified),.,.,12%,.,.,.
O=C(CSc1ccc2nnc(-c3ccncc3)n2n1)Nc1ccccc1F,3%,-6%,-7%,-2%,42%,-22%
CN1CCN(c2ccc(CNC[C@H]3O[C@@H](n4cnc5c(=O)[nH]c(N)nc54)[C@H](O)[C@@H]3O)c(F)c2)CC1,.,.,0%,-9%,.,.
CC(NS(=O)(=O)c1ccccc1)C(=O)Nc1ccc(S(N)(=O)=O)cc1 (stereo unspecified),26%,-10%,-9%,-13%,16%,?
O=C(CN1CCN(Cc2ccccc2Cl)C1=O)NCCc1ccc(Cl)cc1,5%,6%,0%,.,30%,5%[59 µM]
Cc1nn(C)c(C)c1NC(=O)c1ccc(Cl)cc1,-3%,?,8%,30µM*,-9%,16%[12.7 µM]
CCCCCCC1CC(CSC(=N)N)OC1=O (stereo unspecified),12%,-4%,-13%,-4%,30%,10%[59 µM]
Cc1ccc(CN=c2c([N+](=O)[O-])nn(-c3ccc(Cl)cc3)n2O)cc1,?,?,?,-5%,?,50µM*
O=C(O)Cn1cc(/C=C/[N+](=O)[O-])c2ccccc21,-31%,-23%[57.1 µM],?,-29%,-6%,56µM*
O=C(CSc1ccc(Cl)cc1)Nc1cccc(NC(=O)c2ccco2)c1,-2%,-20%,-16%,0%,34%,.
O=C(CSc1ccc2c(c1)OCCO2)Nc1ccc(Cl)cn1,34%,5%,0%,?,50%,10%[59 µM]
C[C@H](C(=O)N1CCCC1)C1CC[C@@]2(C)Cc3sc(NC(=O)C4CC4)nc3[C@@H](C)[C@@H]2[C@H]1O (stereo partly specified),.,.,-1%,.,.,.
S=C(NCCc1ccccc1)NCc1cccc(Cl)c1,?,3%,.,-9%,37%,8.9µM*
Oc1ccc2c(c1)c1ccccc1c1ncccc21,.,-10%,-7%,3%,6%,.
